Source: PubChem BioAssay (NCATS)
Results filed as inconclusive are left out. A call without a number means that no potency is given here. Calls of active or inactive are those of the source. Calls come from the whole dose curve; as a rule, active = well fitted cell-killing curve with a large enough effect; inconclusive = small, poorly fitted or top-dose-only effect, or effect the other way; inactive = no such curve, though single readings can be large or run the other way.

What was measured:
[1] = Viability qHTS for spleen associated tyrosine kinase inhibitor (SYKi) naive MV4-11 cells (AID 1963823); conditions: MV4-11 AML viability, CellTiter-Glo luminescence, 72 h; series mostly up to 45 µM; note: nearly all actives have a fitted effect of over 40% in size
Procedure, shortened: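 Compounds were dispensed acoustically onto plates, MV4-11 cells (SYKi-naive) added at 500 per well, and plates incubated 72 hr at 37 C. CellTiter-Glo was added and luminescence measured after 10 min.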

[2] = Viability qHTS for spleen associated tyrosine kinase inhibitor (SYKi) drug resistant MV4-11 cells (AID 1963824); conditions: SYKi-resistant MV4-11 viability, CellTiter-Glo, 72 h; series mostly up to 45 µM; note: nearly all actives have a fitted effect of over 35% in size
Procedure, shortened: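 CellTiter-Glo luminescence, read 10 min after reagent addition, reports viability after a 72 hr compound exposure. Cells are an MV4-11 line made resistant to SYK inhibition, seeded at 500 per well onto compound-containing plates.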
Potency is the fitted concentration of half-maximal effect.

SMILES | Potency [1] | Potency [2] | viability (% of control) [1] | viability, % of control [2]
C/C=C/C=C/C(O)=C1\C(O)=C(C)C(=O)[C@@]2(C)OC(=O)[C@@](C)(NC(=O)/C=C/C(=O)O)[C@@H]12 | inactive | inactive |  | 
C=C1[C@@H]2CC[C@@]3(C)[C@H](c4ccoc4)OC(=O)C[C@]13O[C@H]1CC(=O)C(C)(C)[C@H](CC(=O)OC)[C@]12C | inactive | inactive |  | 
CC(C)C1CCC(CO)=CC1/C=C(\CO)C(=O)OCC1(O)CCC(C(C)C)C2C=C(C(=O)O)COC(=O)C21 (stereo unspecified) | inactive | inactive |  | 
C[C@]1(O)CC[C@@H]2C(C(=O)O)=CO[C@@H](O[C@@H]3O[C@H](COC(=O)c4ccc(O)cc4)[C@@H](O)[C@H](O)[C@H]3O)[C@@H]21 | inactive | inactive |  | 
COc1cc(NC(=O)Nc2cccc(CNC(=O)O[C@H]3CCOC3)c2)ccc1-c1cnco1 | 1.3 µM (active) | 0.82 µM (active) |  | 
C/C1=C\[C@H]2OC(=O)[C@@H](C)[C@@H]2CC/C(C(=O)O)=C/CC1 | inactive | inactive |  | 
CC(=O)N1c2ccccc2C2(O)CC3C(=O)NC(CC(C)C)C(=O)N3C12 (stereo unspecified) | inactive | inactive |  | 
C=C1C(=O)OC2/C=C(\C)CC/C=C(\C)CC(OC(C)=O)C12 (stereo unspecified) | 2.59 µM (active) | 2.59 µM (active) |  | 
C[C@H](O)[C@H](O)[C@H]1CNc2nc(N)[nH]c(=O)c2N1 | inactive | inactive |  | 
C#Cc1cnc2[nH]c(=O)n(C(CC)CC)c2n1 | inactive | inactive |  | 
C=C(C)C1CCC2(C(=O)O)CCC3(C(=O)O)C(CCC4C5(C)CCC(O)C(C)(C(=O)O)C5CCC43C)C12 (stereo unspecified) | inactive | inactive |  | 
CN1CCN(C(=O)c2ccc(Nc3nccc(-c4cccs4)n3)cc2Cl)CC1 | 0.731 µM (active) | 2.06 µM (active) |  | 
O=C(Nc1ccccc1)c1ccc(Nc2nnc(-c3ccc(O)cc3)c3ccccc23)cc1 | 16.4 µM (active) | 23.1 µM (active) |  | 
CC1(C)C(=O)CCC2(C)C1C(O)C=C1COC(=O)C12O (stereo unspecified) | inactive | inactive |  | 
N#Cc1ccc(Nc2nc(-c3ccc(O)cc3O)cs2)cc1C(F)(F)F | 5.17 µM (active) | 4.61 µM (active) |  | 
Cc1ccc(NS(=O)(=O)c2cc3c(cc2N[C@H](C)CO)NC(=O)CC3)cc1C | 20.6 µM (active) | 14.6 µM (active) |  | 
CC1=C(C(=O)O)/C(=C/CO[C@@H]2O[C@H](COC(=O)/C=C/c3ccc(O)cc3)[C@@H](O)[C@H](O)[C@H]2O)C(O)C1 (stereo partly specified) | inactive | inactive |  | 
CC1OC(=O)C[C@@H]2C(C(=O)O)=CO[C@@H](O[C@H]3O[C@H](CO)[C@@H](O)[C@H](O)[C@H]3O)[C@H]12 (stereo partly specified) | inactive | inactive |  | 
COC(=O)C1=CO[C@@H](O[C@@H]2O[C@H](CO)[C@@H](O)[C@H](O)[C@H]2O)[C@@H]2C(C)CC(=O)[C@]12O (stereo partly specified) | inactive | inactive |  | 
C=C1C(=O)O[C@@H]2[C@H]1[C@H](O)C[C@]1(C)[C@@H](O)CC=C(C)[C@@H]21 | 9.2 µM (active) | 4.11 µM (active) |  | 

SMILES | Potency [1] | Potency [2] | viability (% of control) [1] | viability, % of control [2]
CN(C)C(=O)NC1(c2ccccc2)CCN(CCC[C@]2(c3ccc(Cl)c(Cl)c3)CCCN(C(=O)c3ccccc3)C2)CC1 | 2.59 µM (active) | 4.11 µM (active) |  | 
O=C(/C=C/c1ccc(O)cc1)O[C@@H]1C[C@@](O)(C(=O)O)C[C@@H](O)[C@@H]1O | inactive | inactive |  | 
C=C(CO)C12OC1C1(C)C(=CC2=O)C(O)C(O)CC1C (stereo unspecified) | inactive | inactive |  | 
CNc1nc(NCc2ccc(NS(C)(=O)=O)cc2Cl)cc(-c2ccccn2)n1 | 20.6 µM (active) | 23.1 µM (active) |  | 
Cc1ccc(NS(=O)(=O)c2cc3c(cc2N[C@@H](C)CO)NC(=O)CC3)cc1Cl | 16.4 µM (active) | 11.6 µM (active) |  | 
CCN1CCN(c2ccc(Nc3ccc(-c4ccc(C(N)=O)cc4)n4ncnc34)cc2)CC1 | 0.517 µM (active) | 0.651 µM (active) |  | 
CCOCCn1nc(CC)c2nc(N3CCC(C(=O)O)CC3)nc(Nc3cc(C)ccn3)c21 | inactive | inactive |  | 
OC[C@@]1(O)CO[C@@H](OC[C@H]2O[C@@H](OCc3ccccc3)[C@H](O)[C@@H](O)[C@@H]2O)[C@@H]1O | inactive | inactive |  | 
Cc1nc(Nc2ccc(F)cc2)nc(N2CCc3ccccc3C2C)c1C (stereo unspecified) | 20.6 µM (active) | 14.6 µM (active) |  | 
O=S(=O)(NC1CCNCC1)c1cc(S(=O)(=O)c2ccccc2)ccc1C(F)(F)F | inactive | inactive |  | 
CC1=CC(=O)CC(C)(C)C1CCC(C)OC1OC(COC(=O)c2cc(O)c(O)c(O)c2)C(O)C(O)C1O (stereo unspecified) | inactive | inactive |  | 
CC1(C)CC2C(O)C3=C(CC(C)(O)C2C1)C(=O)OC3O (stereo unspecified) | inactive | inactive |  | 
CC(=O)CC(=O)Nc1ccc(Cl)c(C(F)(F)F)c1 | 9.2 µM (active) | 14.6 µM (active) |  | 
CN(Cc1cccs1)c1ncnc2ccc(-c3ccc4c(c3)OCO4)cc12 | 11.6 µM (active) | 11.6 µM (active) |  | 
O=C(O)/C=C/c1ccc(-c2ccc(O)c(C34CC5CC(CC(C5)C3)C4)c2)cc1 | 0.184 µM (active) | 0.103 µM (active) |  | 
C=C[C@@]1(C)CC(=O)C2[C@](C)(O1)[C@@H](OC(C)=O)[C@@H](O)[C@H]1C(C)(C)CCC[C@]21C (stereo partly specified) |  |  | 97.8% [at 9.25 µM] (inactive) | 89.7% [at 9.25 µM] (inactive)
Nc1n[nH]c(N)c1N=Nc1ccc(O)cc1 | 9.2 µM (active) | 6.51 µM (active) |  | 
O=C(c1cc2c(cc1F)OC(c1ccc(F)cc1)(c1ccc(Cl)cc1Cl)O2)N1CCOCC1 (stereo unspecified) | inactive | inactive |  | 
CCC(C)C1NC(=O)C(Cc2ccccc2)NC(=O)C(CCCCCC(=O)C(O)CO)NC(=O)C2CCCCN2C1=O (stereo unspecified) | 2.43 µM (active) | 1.93 µM (active) |  | 
CC1(C)CC[C@]2(C(=O)O[C@@H]3O[C@H](CO)[C@@H](O)[C@H](O)[C@H]3O)CC[C@]3(C)C(=CCC4[C@@]5(C)CC[C@H](O[C@@H]6O[C@H](C(=O)O)[C@@H](O)[C@H](O[C@@H]7O[C@H](CO)[C@H](O)[C@H](O)[C@H]7O)[C@H]6O)C(C)(C)C5CC[C@]43C)C2C1 (stereo partly specified) |  |  | 81.1% [at 9.25 µM] (inactive) | 106% [at 9.25 µM] (inactive)

SMILES | Potency [1] | Potency [2] | viability (% of control) [1] | viability, % of control [2]
C[C@@H]1O[C@@H](O[C@H]2[C@@H]3C=CO[C@@H](O[C@@H]4O[C@H](CO)[C@@H](O)[C@H](O)[C@H]4O)[C@@H]3[C@@]3(CO)O[C@@H]23)[C@H](OC(=O)/C=C/c2ccc(O)c(O)c2)[C@H](O)[C@H]1O | inactive | inactive |  | 
COC1CC(O[C@H]2CC[C@@]3(C)C(=CC[C@]4(O)C3[C@H](OC(C)=O)[C@@H](OC(=O)c3ccccc3)[C@]3(C)[C@@H](C(C)=O)CC[C@@]34O)C2)OC(C)C1OC1CC(OC)C(OC2CC(OC)C(OC3OC(C)C(OC4OC(CO)C(O)C(O)C4O)C(OC)C3O)C(C)O2)C(C)O1 (stereo partly specified) |  |  | 74.5% [at 9.25 µM] (inactive) | 66.2% [at 9.25 µM] (inactive)
OC[C@H]1O[C@@H](OC[C@H]2O[C@@H](OCc3ccccc3)[C@H](O)[C@@H](O)[C@@H]2O)[C@H](O)[C@@H](O)[C@@H]1O | inactive | inactive |  | 
C[C@@H]1CC[C@]2(C(=O)O[C@@H]3O[C@H](CO[C@@H]4O[C@H](CO)[C@@H](O[C@@H]5O[C@@H](C)[C@H](O)[C@@H](O)[C@H]5O)[C@H](O)[C@H]4O)[C@@H](O)[C@H](O)[C@H]3O)CC[C@]3(C)C(=CCC4[C@@]5(C)C[C@@H](O)[C@H](O)[C@@](C)(CO)C5CC[C@]43C)C2[C@H]1C (stereo partly specified) |  |  | 87.5% [at 9.25 µM] (inactive) | 113% [at 9.25 µM] (inactive)
CC1(C)CCC2(CC1)N[C@@H](C(=O)N[C@@H]1CC[C@@H](C(N)=O)OC1)[C@H](c1ccnc(Cl)c1F)[C@]21C(=O)Nc2cc(Cl)ccc21 | 16 µM (active) | 5.68 µM (active) |  | 
O=C(CC1NCCC[C@H]1O)Cn1cnc2cc(Br)c(Cl)cc2c1=O (stereo partly specified) | inactive | inactive |  | 
CC(C)O[C@@H]1O[C@H](CO)[C@@H](O)[C@H](O)[C@H]1O | inactive | inactive |  | 
CN(c1ccccc1CNc1nc(Nc2ccc3c(c2)CC(=O)N3)ncc1C(F)(F)F)S(C)(=O)=O | 0.291 µM (active) | 0.326 µM (active) |  | 
CC1(C)O[C@@]2(C)CC[C@@H]1C[C@@H]2OC1OC(CO)C(O)C(O)C1O (stereo partly specified) | inactive | inactive |  | 
COC(=O)C1=COC(O[C@@H]2O[C@H](CO)[C@@H](O)[C@H](O)[C@H]2O)/C(=C\COC(=O)c2ccc(OC3OC(CO)C(O)C(O)C3O)c(OC)c2)C1CC(=O)OCCc1ccc(O)cc1 (stereo partly specified) |  |  | 83.5% [at 9.25 µM] (inactive) | 105% [at 9.25 µM] (inactive)
COC(=O)C1=COC(O[C@@H]2O[C@H](COC(=O)/C=C/c3ccc(O)cc3)[C@@H](O)[C@H](O)[C@H]2O)C2C(CO)=CCC12 (stereo partly specified) | inactive | inactive |  | 
CC(=O)OC1C(O)CC(O[C@@H]2O[C@H](CO)[C@@H](O)[C@H](O)[C@H]2O)C2CCC3C(=O)OC(c4ccoc4)CC3(C)C21 (stereo partly specified) | inactive | inactive |  | 
CC(=O)O[C@@]1(C)[C@@H]2CC(=C(C)C)C(=O)C[C@@]2(C)CC[C@H]1OC(=O)C1(C)OC1C (stereo partly specified) | inactive | inactive |  | 
CC[C@H](CO)Nc1nc(Nc2cccc(-c3ccccn3)c2)c2ncn(C(C)C)c2n1 | 2.59 µM (active) | 5.17 µM (active) |  | 
CCCCc1nc(Cl)c(CO)n1Cc1ccc(-c2ccccc2-c2nnn[nH]2)cc1 | inactive | inactive |  | 
COc1cc(C2CC(=O)Nc3c2cc(Br)c2ccccc32)cc(OC)c1OC (stereo unspecified) | inactive | inactive |  | 
C=C(C(=O)O)C1CCC2(C)CCC(O)C(C)(O)C2C1 (stereo unspecified) | inactive | inactive |  | 
C[C@@H]1CC[C@]2(C(=O)O[C@@H]3O[C@H](CO)[C@@H](O)[C@H](O)[C@H]3O)CC[C@]3(C)C(=CCC4[C@@]5(C)C[C@@H](O)[C@H](O)C(C)(C)C5CC[C@]43C)C2[C@]1(C)O (stereo partly specified) | inactive | inactive |  | 
